{"source": "PubChem BioAssay AID588493", "about": "(Sanford-Burnham Center for Chemical Genomics, 2011)", "note": "About 2,100 (0.58%) of roughly 360,000 compounds were called active. Shown is part of a subset that was picked to be rich in actives. Unmarked numbers belong to inactive results.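 How the source made its calls: active means inhibition at 20 µM, scaled to each plate's controls, above about 33% (limit read from the data); inactive means the rest.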"}
{"target": "26S proteasome non-ATPase regulatory subunit 14 (Homo sapiens) (UniProt O00487)", "sequence (O00487 whole entry, looked up)": "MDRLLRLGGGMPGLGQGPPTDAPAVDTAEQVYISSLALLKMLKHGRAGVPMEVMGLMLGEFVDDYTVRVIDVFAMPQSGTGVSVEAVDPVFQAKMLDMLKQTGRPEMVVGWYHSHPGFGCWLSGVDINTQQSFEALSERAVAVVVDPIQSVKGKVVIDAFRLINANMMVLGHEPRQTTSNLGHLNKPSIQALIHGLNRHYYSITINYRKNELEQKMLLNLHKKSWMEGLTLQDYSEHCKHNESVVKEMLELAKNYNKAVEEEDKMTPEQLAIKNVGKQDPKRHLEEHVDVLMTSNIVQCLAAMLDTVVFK", "assay": "Rpn11 (PSMD14) deubiquitinase inhibitors, primary screen, biochemical, fluorescence polarization, uHTS (AID 588493)", "conditions": "human 26S proteasome, Ub4-pepOG fluorescence polarization; at 20 µM; active compounds read high; 20S core pre-blocked with epoxomicin"}
{"compound": "Cc1cccc(N(C(=O)c2sc(C)nc2C)C(C(=O)NCC2CCCO2)c2ccccc2)c1", "note": "(stereo unspecified)", "inhibition": "-7.9%"}
{"compound": "CC1(C(=O)NS(=O)(=O)c2ccccc2)CCN1C(=O)C1CCCCC1", "note": "(stereo unspecified)", "inhibition": "-2.7%"}
{"compound": "O=C(CNC(=O)c1ccc(Cl)cc1Cl)NCC(=O)Nc1ccccc1N1CCOCC1", "inhibition": "-2.4%"}
{"compound": "COC(=O)c1c(NC(=O)CCN2CCOCC2)sc2c1CCCC2", "inhibition": "6.6%"}
{"compound": "O=C(NCc1ccccc1)[C@H]1C[C@@H]1[C@H](NP(=O)(c1ccccc1)c1ccccc1)c1ccccc1", "inhibition": "9.5%"}
{"compound": "NC(=NC(=O)c1ccccc1)C1=C(O)CCC1=O", "inhibition": "-7.5%"}
{"compound": "Cc1cccc(OCCCC(=O)Nc2ccc(S(=O)(=O)N3CCCC3)cc2)c1", "inhibition": "-2.1%"}
{"compound": "CC(C)c1ccc(C=NNc2ccc([N+](=O)[O-])cn2)cc1", "inhibition": "3.1%"}
{"compound": "COc1ccc2c(c1)c(=Cc1ccc(N(C)C)cc1)c1cc(-c3ccccc3)[n+](C)n12", "inhibition": "59.4% (active)"}
{"compound": "Cc1cc(/C=N/NC(=O)CC2(C)OCCO2)c(C)n1-c1ccc(Cl)c(Cl)c1", "inhibition": "4.1%"}
{"compound": "Cc1ccc(-c2nnc(-c3ccc(NC(=O)c4cccs4)cc3)o2)cc1", "inhibition": "149% (active)"}
{"compound": "O=C1Nc2ccc(Br)cc2/C1=N/N=C/C1=C(N2CCOCC2)C(=C\\c2ccccc2)/CC1", "inhibition": "8%"}
{"compound": "Cc1ccc(Cc2c(-c3ccco3)nc3ccc(Cl)cn23)cc1", "inhibition": "18.2%"}
{"compound": "O=C(O)c1ccc(NN=CC2=C(N3CCOCC3)/C(=C/c3ccccc3)CC2)cc1", "inhibition": "51.4% (active)"}
{"compound": "CC(C)=CCN1CCN(CCCc2ccccc2)CC1CCO", "note": "(stereo unspecified)", "inhibition": "-5%"}
{"compound": "Cc1cccc(NS(=O)(=O)c2ccc([N+](=O)[O-])cc2)n1", "inhibition": "-2.6%"}
{"compound": "COc1ccc(CCNC(=O)CCNS(=O)(=O)c2cc(Br)cnc2N)cc1OC", "inhibition": "0.1%"}
{"compound": "O=C(COC(=O)c1cc(=O)[nH]c2ccccc12)Nc1nc(-c2cccc(Br)c2)cs1", "inhibition": "1.7%"}
{"compound": "CCN1C(=O)[C@@H]2[C@@H](c3ccc(-c4ccccc4)cc3)N3CCCC[C@@]3(C(=O)OC)[C@@H]2C1=O", "inhibition": "7%"}
{"compound": "Cc1ccc(OCCCC(=O)Nc2ccc(N3CCOCC3)cc2)cc1", "inhibition": "1.7%"}
{"compound": "CC(C)Cn1c(CCC(=O)O)ccc1-c1cccs1", "inhibition": "39.7% (active)"}
{"compound": "CC1(C)NC(=O)N(CCCCSc2ccc(Cl)cc2)C1=O", "inhibition": "1.8%"}
{"compound": "Cc1ccc2cc(C#N)c(NCCNC(=S)NCCCN3CCOCC3)nc2c1", "inhibition": "50.7% (active)"}
{"compound": "COc1ccc(NC(=O)c2ccco2)cc1NC(=O)c1ccc(C#N)cc1F", "inhibition": "-5.8%"}
{"compound": "CN(C)c1ccc(-n2cccc2/C=N/n2cnnc2)cc1", "inhibition": "1.5%"}
{"compound": "Cc1ccc2c(CN3CCN(S(=O)(=O)c4ccccc4C(F)(F)F)CC3)cc(=O)oc2c1", "inhibition": "3.9%"}
